# Source: paper PMC11006913
# Residue numbers refer to the chain shown, from its start.
# Legend:
# Test in all cases: PBM; 200 nM protein, PBS
# Details in all cases: dsDNA, one strand shown
# NKX2-6 [1] = biological target: T1, NKX2-6 (Homo sapiens, UniProt A6NCS4 118-204, F151L)
# T1 sequence: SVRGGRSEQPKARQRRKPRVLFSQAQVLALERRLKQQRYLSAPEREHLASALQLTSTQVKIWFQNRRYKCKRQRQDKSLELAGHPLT
# NKX2-6 [2] = biological target: T2, NKX2-6 (Homo sapiens, UniProt A6NCS4 118-204, R150C)
# T2 sequence: T1 sequence with R33C, L34F
# NKX3-2 [3] = biological target: NKX3-2 (Homo sapiens, UniProt P78367 192-278, P234S)
# NKX3-2 (Homo sapiens, UniProt P78367 192-278, P234S), sequence (P78367 192-278 P234S): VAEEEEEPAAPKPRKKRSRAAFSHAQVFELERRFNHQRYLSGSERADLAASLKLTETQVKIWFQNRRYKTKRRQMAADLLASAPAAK
# NKX3-2 [4] = biological target: NKX3-2 (Homo sapiens, UniProt P78367 192-278)
# NKX3-2 (Homo sapiens, UniProt P78367 192-278), sequence (P78367 192-278): as the sequence (P78367 192-278 P234S) above, with S43P counted along it
sequence,measurement,setting,value
AGCCTGGG,binding signal,NKX2-6 [1],"9.24 upbm affinity estimate (log intensity, higher = more binding, comparable within an allelic series)"
GACGCCGC,binding signal,NKX2-6 [2],"9.27 upbm affinity estimate (log intensity, higher = more binding, comparable within an allelic series)"
GACTCGGC,binding signal,NKX2-6 [1],"9.23 upbm affinity estimate (log intensity, higher = more binding, comparable within an allelic series)"
GACTGGCC,binding signal,NKX3-2 [3],"10.5 upbm affinity estimate (log intensity, higher = more binding, comparable within an allelic series)"
same,binding signal,NKX3-2 [4],"10.5 upbm affinity estimate (log intensity, higher = more binding, comparable within an allelic series)"
CGGGCTAG,binding signal,NKX2-6 [2],"9.48 upbm affinity estimate (log intensity, higher = more binding, comparable within an allelic series)"
CGGGGGTC,binding signal,NKX2-6 [2],"9.26 upbm affinity estimate (log intensity, higher = more binding, comparable within an allelic series)"
